# Results filed as inconclusive are left out. Values without a mark were called inactive. Calls of active or inactive are those of the source. Calls come from the whole dose curve.
# Biological target: Retinoic acid receptor RXR-alpha (Homo sapiens) (UniProt P19793)
# Assay: qHTS assay to identify small molecule agonists of the RXR signaling pathway (AID 1159527); note: nearly all actives have a fitted effect of over 35% in size
# Settings: HEK293T RXRa-UAS-bla, beta-lactamase ratio, 16 h; series mostly up to 76.8 µM; activation: at the top concentration
# Source text: U.S. Tox21 Program National Center for Advancing Translational Sciences [NCATS] NIH Chemical Genomics Center [NCGC] U.S. Environmental Protection Agency [EPA] National Institutes of Environmental Health Sciences [NIEHS] National Toxicology Program [NTP] U.S. Food and Drug Administration [FDA] Tox21 Assay Overview: The Retinoid X receptor (RXR), a nuclear hormone receptor expressed in liver, spleen, placenta, epidermis, central nervous system. These receptors are able to form homo and heterodimers with other nuclear receptors and due to this heterodimerizing ability, RXR functions as master regulators producing diverse physiological effects. Three subtypes of RXR exist; alpha, beta and gamma. Retinoid X receptor alpha (RXR-alpha) has potential roles in metabolic signaling pathways, skin alopecia, dermal cysts, cardiac development, insulin sensitization etc. Therefore screening environmental chemicals on RXR-alpha signaling can be used for the studies focused on such therapeutic applications. For quantification of RXR-alpha ligands signaling, GeneBLAzer RXR alpha-UAS-bla HEK 293T (Life Technologies, Carlsbad, CA) cells containing a beta-lactamase reporter-gene under control of Retinoid X receptor-alpha response element were used to screen Tox21 10K library.
# Tox21 Assay Protocol Summary: RXR-alpha HEK 293T cells were dispensed at 2,000 cells/6 uL of assay medium containing 2% charcoal-stripped FBS using a Multidrop Combi (ThermoFisher Scientific, Waltham, MA) dispenser. The assay was performed in black wall/clear-bottom 1536-well plates (Greiner Bio-One North America Inc. Monroe, NC). 9-cis retinoic acid was used as a positive control in the agonist mode screen. After the assay plates were incubated at 37 C and 5% CO2 for 5 hr, 23 nL of compounds dissolved in DMSO, positive controls or DMSO only were transferred to the assay plate by a Pintool station (Kalypsys, San Diego, CA). The assay plates were incubated at 37 C and 5% CO2 for 16 hr. One uL of LiveBLAzer B/G FRET substrate (Life Technologies) was added using a Flying Reagent Dispenser (Aurora Discovery, San Diego, CA) and the plates were incubated at room temperature for 2 hr. Fluorescence intensity (405 nm excitation, 460/530 nm emission) was measured using an Envision plate reader (PerkinElmer, Shelton, CT).
# % is set by controls: 0 for no effect and ±100 for the full control effect; potency is the fitted concentration of half-maximal effect.
# Retinoic acid receptor RXR-alpha (Homo sapiens), sequence (P19793 whole entry, looked up): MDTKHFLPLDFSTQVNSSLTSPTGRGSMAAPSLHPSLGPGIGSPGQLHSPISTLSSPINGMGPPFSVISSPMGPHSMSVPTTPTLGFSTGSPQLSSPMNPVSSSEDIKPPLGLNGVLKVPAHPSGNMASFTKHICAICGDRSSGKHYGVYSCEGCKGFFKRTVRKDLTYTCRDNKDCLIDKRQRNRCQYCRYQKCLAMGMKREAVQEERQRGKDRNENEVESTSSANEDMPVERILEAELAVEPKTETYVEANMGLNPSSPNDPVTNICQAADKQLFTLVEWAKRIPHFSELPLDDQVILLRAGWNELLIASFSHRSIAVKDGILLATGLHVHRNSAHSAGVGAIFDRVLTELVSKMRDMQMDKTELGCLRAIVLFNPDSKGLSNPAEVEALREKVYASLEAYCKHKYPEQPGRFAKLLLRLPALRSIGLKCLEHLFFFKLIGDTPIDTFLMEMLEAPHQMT
SMILES,activation,Potency
CCCCC1CCC(=O)O1 (stereo not given),-0.207%,
Cn1cnc2c(F)c(Nc3ccc(Br)cc3Cl)c(C(=O)NOCCO)cc21,-4.17% [at 35.3 µM],
C=Cc1ccccc1,-3.32%,
NC/C=C/C(=O)O,0.0944% [at 35.3 µM],
C=O,-0.633%,
CCCCCCCCCC/C=C/C#N,-10.8%,
O=Cc1ccc(F)c(Br)c1,4.78%,
CCOc1ccc(NS(=O)(=O)c2ccc(N)cc2)nn1,6.86% [at 35.3 µM],
COc1ccc(Nc2ccc(OC)cc2)cc1,-10.5%,
COc1nc(C)nc(NC(=O)NS(=O)(=O)c2ccccc2OCCCl)n1,5.02%,
CC(C)C(=O)OCC(C)(C)C(O)C(C)C (stereo not given),0.841%,
NCCCN1CCN(CCCN)CC1,4.64%,
CC(C)c1ccccc1,0.828%,
NC(=O)Cc1cccc(C(=O)c2ccccc2)c1N,-2.63% [at 35.3 µM],
COC(=O)C(C)O (stereo not given),,12.6 µM (active)
CC(C)CCCCCCc1ccc(OCCOCCO)cc1,-4.65%,
CCCCCCC,7.09%,
Oc1ccccc1F,-14.9%,
CCN[C@H]1CN(CCCOC)S(=O)(=O)c2sc(S(N)(=O)=O)cc21,4.83% [at 35.3 µM],
COC(=O)c1ccc(OC)cc1,5.52%,

SMILES,activation,Potency
O=C(O)[C@@H](O)[C@H](O)[C@H](O)[C@@H](O)C(=O)O,13.8% [at 35.3 µM],
CC(C)C[C@H](NC(=O)OCC1c2ccccc2-c2ccccc21)C(=O)O,1.2%,
COC(=O)N[C@H](C(=O)N[C@@H](Cc1ccccc1)[C@@H](O)CN(Cc1ccc(-c2ccccn2)cc1)NC(=O)[C@@H](NC(=O)OC)C(C)(C)C)C(C)(C)C,6.64% [at 35.3 µM],
CN(C)CC[C@@H](c1ccc(Cl)cc1)c1ccccn1,1.59% [at 35.3 µM],
COc1cc(N)c(Cl)cc1C(=O)NC1CCN(Cc2ccccc2)CC1,-1.61% [at 35.3 µM],
OCCN(CCO)CCN(CCO)CCO,10.2%,
CS(=O)(=O)c1ccc([C@@H](O)[C@@H](CF)NC(=O)C(Cl)Cl)cc1,3.62% [at 35.3 µM],
OCc1ccccc1O,-3.17% [at 35.3 µM],
CC(=O)Oc1cc(C(C)C)c(OCCN(C)C)cc1C,1.17% [at 35.3 µM],
CC(=O)OC1C2(C)CCC(C2)C1(C)C (stereo not given),-0.0814%,
O=C(Cl)c1cccc([N+](=O)[O-])c1,-4.16%,
NC1=NCC2c3ccccc3Cc3ccccc3N12 (stereo not given),9.13% [at 35.3 µM],
Cc1ccsc1C(=CCCN1CCC[C@@H](C(=O)O)C1)c1sccc1C,-1.87% [at 35.3 µM],
COC(C)CCO (stereo not given),-2.5%,
CCN(CC)C(=O)N(CC)CC,-3.12%,
CN1CCN(c2c(F)cc3c(=O)c(C(=O)O)cn(CCF)c3c2F)CC1,-9.91% [at 35.3 µM],
Nc1cccc(S(=O)(=O)O)c1,-10.2%,
O=C1CCCc2ccccc21,,6.99 µM (active)
CCCCCOc1ccc(C2SC(=O)NC2=O)cc1OCC (stereo not given),,5.35 µM (active)
FC(F)(F)C(Cl)(Cl)Cl,-0.569%,

# — PubChem BioAssay (Tox21)
